# FBW7 act = FBW7 E3 ligase activators, primary screen, biochemical, AlphaScreen, human; 650,000 tested, 0.13% active; AlphaScreen FBW7–phospho-cyclin E peptide binding, activator screen; AID 1259310, 2017; normalized activity (activation), % at 26.1 µM; in the data active means normalized activity above about 1.9%;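 further: purified mutant Fbw7 with reduced substrate affinity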
# MITF inh = MITF inhibitors, primary screen, biochemical, AlphaScreen, human | Microphthalmia-associated transcription factor (Homo sapiens), O75030 | AlphaScreen MITF homodimerization, bead proximity signal | inhibition, % at 2.6 µM | 650,000 tested, 0.91% active; in the data active means inhibition above about 50%;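 further: 0% = vehicle wells with protein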
# Target sequence (O75030 whole entry, looked up): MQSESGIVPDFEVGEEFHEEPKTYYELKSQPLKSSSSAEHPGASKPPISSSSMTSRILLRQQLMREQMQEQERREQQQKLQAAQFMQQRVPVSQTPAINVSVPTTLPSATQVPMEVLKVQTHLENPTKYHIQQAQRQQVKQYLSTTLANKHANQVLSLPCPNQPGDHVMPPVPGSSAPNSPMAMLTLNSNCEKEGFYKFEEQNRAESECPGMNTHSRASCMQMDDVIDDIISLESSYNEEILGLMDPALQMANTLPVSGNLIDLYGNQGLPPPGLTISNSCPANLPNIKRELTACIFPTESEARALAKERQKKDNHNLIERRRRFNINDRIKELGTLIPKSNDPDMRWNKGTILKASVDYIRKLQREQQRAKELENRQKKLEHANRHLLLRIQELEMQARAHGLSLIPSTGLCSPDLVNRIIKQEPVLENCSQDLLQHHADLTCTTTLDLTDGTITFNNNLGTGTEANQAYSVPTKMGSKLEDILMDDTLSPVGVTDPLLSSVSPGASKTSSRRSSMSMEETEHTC
# GPR151 activ = activators of human GPR151, primary screen, cell-based, PathHunter beta-arrestin, luminescence | 650,000 tested, 1% active | PathHunter beta-arrestin GPR151 cells | activation, % at 11.2 µM; in the data active means activation above about 4.9%;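 further: 0% = median of compound wells and 100% = cells with positive control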
# TEAD-YAP inh = TEAD-YAP interaction inhibition, primary screen, TEAD-YAP interaction inhibitor project, luminescence, HEK-TIYL cells; inhibition, % at 9.12 µM; AID 1259422, 2018; TEAD-Gal4/YAP UAS-luciferase luminescence; 640,000 tested, 1.4% active; in the data active means inhibition above about 32%;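 further: 0% = median of test compound wells and 100% = reference inhibitor wells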
# GPR151 confirm = GPR151 activators, triplicate retest, confirmation, cell-based, PathHunter beta-arrestin, luminescence | shares compounds with GPR151 activ | GPR151 PathHunter beta-arrestin cells, 90 min; % of EA-reagent control over plate median | activation, % at 11.2 µM | 6,700 tested, under 10 active;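 active means mean percent activation across replicates above the confirmation screen cutoff of 4.91%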
# GPR119 ag = GPR119 activators in beta-arrestin cells, counter-screen for GPR151 activator project, cell-based, PathHunter beta-arrestin, luminescence, triplicate | shares compounds with GPR151 activ | 90 min; 0 = compound-well median, 100 = enzyme-acceptor control | activation, % at 11.2 µM | 6,700 tested, 0.3% active;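 active means mean percent activation in the counterscreen above 29.09%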;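 further: counterscreen on off-target GPR119 to flag nonselective hits from the GPR151 activator screen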
# An asterisk follows results filed as active; · = no result shown. Hits are enriched below; roughly 3.4% of the tested compounds scored in any of these assays.
SMILES,FBW7 act,MITF inh,GPR151 activ,TEAD-YAP inh,GPR151 confirm,GPR119 ag
Cc1nc(NCc2ccccc2)sc1-c1ccn(CCN2CCOCC2)n1,0.0,12.2,-0.4,7.9,·,·
OC(CNCC1CCCCC1)COc1ccccc1 (stereo unspecified),0.0,-5.0,0.1,-4.8,·,·
O=C(COc1ccccc1[N+](=O)[O-])Nc1cccc(Cl)c1N1CCOCC1,0.1,-1.5,5.0*,13.4,-0.6,-2.7
CCCCOC(=O)C1=C(C)NC(=O)NC1c1cc2c(cc1Br)OCO2 (stereo unspecified),-0.1,-5.9,5.1*,8.8,1.3,9.1
Cc1ccc(CSc2nc3[nH]ncc3c(=O)n2-c2cccc(C)c2)cc1,-0.1,4.3,9.0*,-10.2,0.5,9.9
O=C(NCCCc1nc2cc3sc(CCCNC(=O)C45CC6CC(CC(C6)C4)C5)nc3cc2s1)C12CC3CC(CC(C3)C1)C2,0.2,3.5,0.6,-3.9,·,·
COc1cc2c(N3C(=O)CCC3=O)c3c(=O)oc(C)cn3c2cc1OC,-0.2,-3.5,9.1*,6.2,-0.5,0.8
CCOc1cccc(CN2CCC(C(=O)NC(C)c3ccccc3)CC2)c1O (stereo unspecified),0.0,-0.2,5.6*,0.9,0.0,6.4
O=C(CSc1nnc(Cc2cc(=O)[nH]c(=O)[nH]2)n1-c1ccccc1)Nc1ccccc1,-0.3,11.8,-0.3,-31.2,·,·
Cn1c(Nc2nc(NCCc3ccc(O)cc3)c3ncn(-c4ccccc4)c3n2)nc2ccccc21,0.8,1.4,-3.7,18.6,·,·
O=S(=O)(c1ccc(Cl)cc1)N(Cc1ccco1)CC1CCCO1 (stereo unspecified),-0.1,-5.5,-0.8,1.2,·,·
Clc1ccc(Cn2ncc3c(N4CCCC4)ncnc32)cc1,1.0,9.0,8.4*,-2.6,0.0,5.6
COCC(=O)Nc1c(C)nc2cnc(-c3ccc(OC)cc3)cn12,0.0,24.1,-1.0,-1.0,·,·
O=C(COC(=O)c1ccc(F)c(S(=O)(=O)N2CCOCC2)c1)c1ccc(Cl)cc1,0.8,-3.0,1.9,1.0,·,·
O=C(Nc1ccccc1)c1ccc(Cl)c(S(=O)(=O)NCc2ccccc2)c1,0.0,-1.9,8.2*,13.1,-1.0,-12.6
CC(=O)c1cc(C#N)c(SCCC(C)C)nc1C,-0.1,-12.2,7.9*,-9.9,-0.7,1.0
Cc1cccc(N(CC(N)=O)C2SC(=O)N(Cc3cccc(C(=O)O)c3)C2=O)c1 (stereo unspecified),0.6,12.6,10.7*,-3.2,-0.4,-6.9
COCCNC(=O)C1CCC(CNS(=O)(=O)c2ccc(OC)cc2)CC1 (stereo unspecified),0.2,5.8,6.0*,5.0,-0.2,7.9
COc1ccc(-c2nc(NC(C)=O)sc2C)cc1OC,0.4,12.1,6.0*,12.2,-0.7,-8.3
CC(=O)N(C)c1ccccc1NC(=O)CCl,-0.1,-12.0,8.7*,-9.1,0.1,4.1
Fc1cccc(F)c1CN1CCOCC1,0.0,7.4,-0.3,-0.9,·,·
Cc1ccc2nc(NCCCNC(=O)C3CCC3)c(C#N)cc2c1,0.1,22.1,-0.3,-5.5,·,·
NC(=O)c1cc2cc(Br)ccc2oc1=Nc1ccc(F)cc1F,0.2,5.5,6.9*,3.0,0.9,11.2
COc1cc2nc(Nc3ccccn3)nc(Nc3cc(OC)c(OC)c(OC)c3)c2cc1OC,-0.2,8.2,7.3*,14.3,1.5,3.3
O=C(COC(=O)c1cc(S(=O)(=O)N2CCOCC2)ccc1F)Nc1cccc(F)c1,0.1,2.2,6.5*,-2.7,0.3,1.6
SMILES,FBW7 act,MITF inh,GPR151 activ,TEAD-YAP inh,GPR151 confirm,GPR119 ag
Cc1nn(CC(=O)O)c(=O)c2c1sc1ccccc12,0.0,7.0,0.1,-1.1,·,·
COCCNc1nccn2c(-c3ccc(F)cc3)cnc12,-0.1,-2.1,2.1,8.8,·,·
COc1cc2[nH]c(=S)nc(Nc3ccncc3)c2cc1OC,0.0,0.4,-0.1,8.3,·,·
CCOC(=O)Cn1c(C(=O)OCC)cc2oc(C)cc21,-0.1,0.8,-1.5,-0.9,·,·
c1ccc2c(OCCCN3CCNCC3)cccc2c1,-0.4,37.7,0.0,4.6,·,·
CCOC(=O)CN1C(=O)COc2ccc(Cl)cc21,0.0,-4.1,5.6*,-0.3,0.0,-6.1
CC(C)C(=O)Nc1nc2ccc(F)cc2s1,0.1,-1.0,0.5,-42.2,·,·
CC(C)NC(=O)C(N)Cc1c[nH]c2ccccc12 (stereo unspecified),-0.1,-10.9,-1.1,-8.0,·,·
CSc1ccc(/C=N\NC(=O)CNc2ccc(C)cc2)cc1,0.1,5.9,5.8*,-3.3,0.2,-11.8
CC(C)(CO)NCc1ccc(Br)cc1,0.0,-20.5,5.3*,6.6,-1.0,-7.3
Cc1cnc(Nc2nccc3ccccc23)nc1Nc1ccc2c(c1)OCO2,-0.3,-4.2,-0.5,5.8,·,·
CC1(C(=O)O)C2C=CC3(CN(c4ccccc4)C(=O)C31)O2 (stereo unspecified),-0.1,-5.7,8.1*,-1.9,0.2,1.5
NC(=O)C1(Nc2ccccc2)CCCCC1,0.3,18.6,6.8*,3.6,-0.2,1.3
Oc1ccc(CCNc2nc(Nc3ccc(-n4ccnc4)cc3)nc3c2ncn3-c2ccccc2)cc1,0.1,2.7,0.3,16.1,·,·
N#Cc1ccc(N2CCc3ccccc3C2)c([N+](=O)[O-])c1,-0.3,1.1,-0.1,-5.1,·,·
CC(=O)c1ccc(NC(=O)N2CCC(O)(c3ccc4c(c3)OCO4)CC2)cc1,-0.2,-3.5,0.6,-19.4,·,·
COc1ccc(CCNC(CC(=O)Nc2cccc(Cl)c2)C(=O)O)cc1OC (stereo unspecified),0.0,4.4,1.4,5.0,·,·
CCCCN(c1ccccc1)c1ncnc2c1cnn2C,0.1,-11.5,0.5,-14.7,·,·
CCOC(=O)C(=CNc1ccc(O)cc1)C(=O)OCC,0.6,20.8,-1.6,-3.7,·,·
O=C(O)c1ccc(CNCc2ccc(Cl)cc2Cl)cc1,0.7,19.1,8.9*,15.2,-1.5,-15.2
